Experimental findings from PubChem BioAssay (NCATS) are described below.

Assay [1] addresses Estrogen receptor (Homo sapiens) (UniProt P03372). Kind of assay: qHTS assay for small molecule agonists of estrogen receptor alpha signaling (AID 588514; calls by dose curve;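 further: 0% = vehicle only and 100% = reference agonist; nearly all actives have a fitted effect of over 70% in size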). In short, it runs like this:
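Cells were plated at 5000/well, incubated 4 hrs at 37 C, dosed with compound titration series, incubated 18 hrs at 37 C, loaded with CCF4 dye for 2 hrs at RT, then fluorescence was read.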
On the technique in general: qHTS replaces the single test concentration by a dilution series.

Assay [2] is described as follows: qHTS assay for small molecule antagonists of peroxisome proliferator-activated receptor delta signaling (AID 588535; active means well fitted inhibition curve with a large enough effect in the signal ratio, with a control signal flat, not every such curve was filed as active; the % refers to the signal ratio;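 on max response: cells co-treated with a PPAR-delta agonist as stimulator during compound exposure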). The conditions noted are these: HEK293T PPARd-UAS-bla, beta-lactamase FRET ratio, 18 h; 460 nm channel. A digest of the protocol:
(§1)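 Reporter: UAS-bla under PPAR-delta response element, HEK293T host. Medium: 2% charcoal/dextran FBS. Dosing: titration, 18 hrs, 37 C. Detection: CCF4, 2 hrs RT, 405 ex/460 and 530 em.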

In assay [3] the target is Peroxisome proliferator-activated receptor delta (Homo sapiens) (UniProt Q03181). The assay is described as above. In short, it runs like this: as §1
Peroxisome proliferator-activated receptor delta (Homo sapiens), sequence (Q03181 whole entry, looked up): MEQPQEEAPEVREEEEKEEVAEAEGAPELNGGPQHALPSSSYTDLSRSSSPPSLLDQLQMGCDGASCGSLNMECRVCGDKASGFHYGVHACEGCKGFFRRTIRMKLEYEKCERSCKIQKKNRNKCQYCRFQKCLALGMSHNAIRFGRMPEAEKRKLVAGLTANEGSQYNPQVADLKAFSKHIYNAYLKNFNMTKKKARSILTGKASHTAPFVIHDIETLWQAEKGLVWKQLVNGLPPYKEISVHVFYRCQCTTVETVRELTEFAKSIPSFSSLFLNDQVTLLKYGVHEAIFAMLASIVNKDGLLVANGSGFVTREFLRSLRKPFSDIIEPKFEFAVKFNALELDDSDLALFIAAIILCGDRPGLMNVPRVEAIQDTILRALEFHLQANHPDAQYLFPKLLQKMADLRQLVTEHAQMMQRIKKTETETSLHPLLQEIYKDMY
The target in assay [4] is Peroxisome proliferator-activated receptor gamma (Homo sapiens) (UniProt P37231). In words: qHTS assay for small molecule agonists of peroxisome proliferator-activated receptor gamma signaling (AID 588536; active means well fitted curve in the direction sought with a large enough effect in the signal ratio, with a control signal flat, not every such curve was filed as active; the % refers to the signal ratio;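 further: 0% = DMSO basal wells and 100% = rosiglitazone at 2 µM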). In short, it runs like this:
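Test agents, titrated, stimulated HEK293 UAS-bla cells overnight (16 h, 37 C). Substrate CCF4 was then added for two hours at room temperature before fluorescence reading.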

For assay [5], the target named is Vitamin D3 receptor (Homo sapiens) (UniProt P11473). Kind of assay: qHTS assay for small molecule antagonists of vitamin D receptor signaling (AID 588541; calls by dose curve;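 further: receptor activated by calcitriol during compound treatment; series mostly up to about 77 µM; on the % scale 0 is the no-effect control and ±100 the full control effect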). In short, it runs like this: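 VDR-UAS-bla HEK293T cells (2000/well, 2% charcoal-stripped FBS) were treated with titrated compounds plus 1-alpha,25-dihydroxyvitamin D3 (50 nM or 3 nM final) for 16 h at 37 C. CCF4 beta-lactamase fluorescence was read; Hill fits gave IC50.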
Vitamin D3 receptor (Homo sapiens), sequence (P11473 whole entry, looked up): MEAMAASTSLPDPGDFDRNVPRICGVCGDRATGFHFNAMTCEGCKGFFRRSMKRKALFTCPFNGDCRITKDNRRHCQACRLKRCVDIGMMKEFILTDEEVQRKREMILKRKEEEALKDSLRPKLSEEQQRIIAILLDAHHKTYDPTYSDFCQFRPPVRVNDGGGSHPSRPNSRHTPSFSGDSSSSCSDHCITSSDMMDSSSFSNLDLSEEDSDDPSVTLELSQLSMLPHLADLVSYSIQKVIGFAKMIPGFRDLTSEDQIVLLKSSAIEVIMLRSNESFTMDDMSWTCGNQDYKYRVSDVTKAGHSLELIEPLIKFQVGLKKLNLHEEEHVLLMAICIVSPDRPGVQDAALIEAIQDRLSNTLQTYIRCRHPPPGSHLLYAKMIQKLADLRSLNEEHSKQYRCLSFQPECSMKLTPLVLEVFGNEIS

Assay [6] in a line: qHTS assay for small molecule agonists of retinoid X receptor alpha signaling (AID 588544; calls by dose curve;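 on activation: 0% = DMSO basal wells and 100% = reference agonist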). The conditions noted are these: HEK293T RXRa-UAS-bla, beta-lactamase reporter, 18 h; 530 nm emission.
For assay [7], the target named is Retinoic acid receptor RXR-alpha (Homo sapiens) (UniProt P19793). The description is as above.
Retinoic acid receptor RXR-alpha (Homo sapiens), sequence (P19793 whole entry, looked up): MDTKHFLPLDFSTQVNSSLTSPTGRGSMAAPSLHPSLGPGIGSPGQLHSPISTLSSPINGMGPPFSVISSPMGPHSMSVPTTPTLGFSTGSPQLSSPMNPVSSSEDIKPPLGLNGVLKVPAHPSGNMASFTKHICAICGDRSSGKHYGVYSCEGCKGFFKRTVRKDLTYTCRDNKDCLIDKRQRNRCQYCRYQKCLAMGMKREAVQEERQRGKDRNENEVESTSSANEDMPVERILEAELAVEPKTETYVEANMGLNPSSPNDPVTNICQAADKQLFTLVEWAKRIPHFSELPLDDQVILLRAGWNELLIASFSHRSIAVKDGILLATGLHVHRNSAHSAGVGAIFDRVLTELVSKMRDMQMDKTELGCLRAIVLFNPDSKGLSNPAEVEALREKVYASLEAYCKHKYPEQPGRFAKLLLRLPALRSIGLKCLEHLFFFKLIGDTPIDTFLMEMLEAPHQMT
The target of assay [8] is Thyroid hormone receptor beta (Homo sapiens) (UniProt P10828). In words: qHTS assay for small molecule agonists of thyroid hormone receptor beta signaling (AID 588545; calls by dose curve). A digest of the protocol: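 HEK 293 TR-UAS-bla; agonist mode; 18 hrs, 37 C; CCF4, ex 405/em 460 and 530 nm; norm. T3 10 nM = 100%, DMSO = 0%; Hill fit → EC50, efficacy.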
Thyroid hormone receptor beta (Homo sapiens), sequence (P10828 whole entry, looked up): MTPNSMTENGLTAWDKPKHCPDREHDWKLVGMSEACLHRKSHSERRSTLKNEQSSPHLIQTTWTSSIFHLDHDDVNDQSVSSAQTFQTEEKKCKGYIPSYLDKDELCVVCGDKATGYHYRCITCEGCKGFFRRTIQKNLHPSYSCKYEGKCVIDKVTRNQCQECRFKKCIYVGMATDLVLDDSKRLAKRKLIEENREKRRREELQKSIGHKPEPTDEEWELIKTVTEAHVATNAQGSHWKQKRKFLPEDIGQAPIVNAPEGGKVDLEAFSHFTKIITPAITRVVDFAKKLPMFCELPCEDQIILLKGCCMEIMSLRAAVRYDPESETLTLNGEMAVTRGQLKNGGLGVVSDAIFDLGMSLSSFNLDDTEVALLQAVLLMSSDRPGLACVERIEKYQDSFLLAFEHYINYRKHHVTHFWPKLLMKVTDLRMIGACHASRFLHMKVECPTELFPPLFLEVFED
Assay [9] in a line: qHTS assay for small molecule antagonists of retinoid X receptor alpha signaling (AID 588546; active means well fitted inhibition curve with a large enough effect in the signal ratio, with a control signal flat, not every such curve was filed as active; the % refers to the signal ratio;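 further: cells stimulated with 9-cis-retinoic acid as agonist; on the % scale 0 is the no-effect control and ±100 the full control effect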). The following applies: HEK293T RXRa-UAS-bla, beta-lactamase ratio, antagonist mode; measured here: W530 green channel, cytotoxicity proxy. In short, it runs like this:
(§2)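 Beta-lactamase reporter inhibition, read as CCF4 fluorescence ratio (ex 405, em 460/530 nm) after 2 h at RT. HEK293T UAS-bla cells, 2500/well, were stimulated with 9-cis-RA at 500 or 100 nM final alongside test compound for 18 h at 37 C.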

Assay [10] concerns the target Retinoic acid receptor RXR-alpha (Homo sapiens) (UniProt P19793). Described as above. The conditions noted are these: HEK293T RXRa-UAS-bla, beta-lactamase ratio, antagonist mode. In short, it runs like this:
as §2

The target in assay [11] is Thyroid hormone receptor beta (Homo sapiens) (UniProt P10828). Kind of assay: qHTS assay for small molecule antagonists of thyroid hormone receptor beta signaling (AID 588547; active means well fitted inhibition curve with a large enough effect in the signal ratio, with a control signal flat, not every such curve was filed as active; the % refers to the signal ratio;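 further: cells stimulated with 0.4 nM T3 agonist during compound exposure; series mostly up to about 77 µM; on the % scale 0 is the no-effect control and ±100 the full control effect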). The following applies: TR-UAS-bla HEK293, beta-lactamase ratio, antagonist mode, 18 h. In short, it runs like this: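 TR-UAS-bla GripTite HEK293 cells in 2% charcoal/dextran FBS medium were preincubated 4 h at 37 C, given compound (0.59 nM to 92 uM) plus 0.4 nM T3 (final) for 18 h, then CCF4 for 2 h at RT; Hill fit gave IC50.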

The nature of assay [12]: qHTS assay for small molecule activators of the p53 signaling pathway (AID 651743; active means well fitted activation curve with a large enough effect in the signal ratio, not every such curve was filed as active; the % refers to the signal ratio; further: series mostly up to about 92 µM; % of control where 0% means no effect). The conditions noted are these: HCT-116 p53RE-bla, beta-lactamase FRET ratio, 16 h; activation: stronger effect = higher value. In short, it runs like this: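 Cell-based beta-lactamase reporter (p53 response elements, HCT-116 background). After a 5-hour preincubation, cells received compound for 16 hours at 37 C; substrate development ran 2 hours at room temperature.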

Assay [13] can be described thus: qHTS assay for environmental chemicals that activate the Aryl hydrocarbon Receptor (AhR) signaling pathway (AID 651777). Further: % of control where 0% means no effect; nearly all actives have a fitted effect of over 15% in size. The following applies: 1A2-DRE human hepatoma cells, luciferase, 24 h; activation: stronger effect = higher value. A digest of the protocol: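 Quantitative HTS in stably transfected human liver-derived cells whose luciferase gene sits downstream of the CYP1A2 promoter and dioxin response element. After 24 hr exposure at 37 C, One-Glo luminescence was measured.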

The target in assay [14] is Peroxisome proliferator-activated receptor alpha (Homo sapiens) (UniProt Q07869). In words: qHTS assay for small molecule agonists of the peroxisome proliferator-activated receptor alpha (PPARalpha) signaling pathway (AID 651778). Further: % of control where 0% means no effect. The following applies: PathHunter PPARalpha complementation, chemiluminescence, 6 h; max response: stronger effect = higher value. In short, it runs like this: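 Cells plated at 2,000/well and held overnight at 37 C, 5% CO2, then compound added by pin tool for 6 hr; after PathHunter detection reagent and 60 min at room temperature, chemiluminescence from enzyme complementation was read.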
Peroxisome proliferator-activated receptor alpha (Homo sapiens), sequence (Q07869 whole entry, looked up): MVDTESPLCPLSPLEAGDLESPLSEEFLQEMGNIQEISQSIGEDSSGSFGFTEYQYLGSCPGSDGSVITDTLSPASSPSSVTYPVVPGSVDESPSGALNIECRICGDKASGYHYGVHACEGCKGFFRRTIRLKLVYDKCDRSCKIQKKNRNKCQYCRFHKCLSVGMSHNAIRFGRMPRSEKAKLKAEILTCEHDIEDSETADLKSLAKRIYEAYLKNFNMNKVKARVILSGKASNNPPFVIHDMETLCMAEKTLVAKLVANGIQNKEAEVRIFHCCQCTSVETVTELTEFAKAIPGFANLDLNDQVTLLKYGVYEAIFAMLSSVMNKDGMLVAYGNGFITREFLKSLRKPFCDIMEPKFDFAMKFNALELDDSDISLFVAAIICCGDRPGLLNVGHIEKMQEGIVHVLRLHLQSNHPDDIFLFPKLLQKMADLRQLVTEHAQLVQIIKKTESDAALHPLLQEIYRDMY

The nature of assay [15]: qHTS assay for small molecule agonists of the antioxidant response element (ARE) signaling pathway measured by Nrf2-dependant transcriptional activity (AID 720636; active means well fitted curve in the direction sought with a large enough effect in the repeat runs; an effect the other way counts as inactive or inconclusive; further: % of control where 0% means no effect). In short, it runs like this:
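Quantitative HTS format in HepG2 cells stably expressing an ARE-luciferase reporter; 16 hr compound treatment at 37 C, luciferase signal detected with ONE-Glo.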

A short description of assay [16]: qHTS assay for small molecule agonists of the antioxidant response element (ARE) signaling pathway measured by Nrf2-dependant transcriptional activity - cell viability counter screen (AID 720653; active means well fitted curve in the direction sought with a large enough effect in the repeat runs; an effect the other way counts as inactive or inconclusive; further: on the % scale 0 is the no-effect control and ±100 the full control effect). The following applies: ARE-bla HepG2 viability, CellTiter-Glo ATP luminescence, 16 h; max response: stronger effect = lower value. A digest of the protocol: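 ARE-bla HepG2 cells (2,000/well) rested 5 hrs at 37C/5% CO2, then exposed to compounds in DMSO for 16 hrs. Viability was read in the same wells as intracellular ATP by luminescence, 30 min at room temperature after reagent addition.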

A short description of assay [17]: qHTS assay for cell viability of HEK293 cells (AID 743288). Further: nearly all actives have a fitted effect of over 50% in size. Further: potency means the concentration at half of the fitted maximal effect. The following applies: ATP luminescence (CellTiter-Glo), 18 h; max response: stronger effect = lower value. In short, it runs like this: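 The Tox21 protocol used parental HEK293 cells treated for 18 h at 37 C with compounds delivered by pintool; ATP-coupled luminescence after 30 min at room temperature gave viability.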

Assay [18] in a line: qHTS assay for cell viability of the p53RE-bla HCT-116 cell line (AID 743292). Further: nearly all actives have a fitted effect of over 55% in size. Further: potency means the concentration at half of the fitted maximal effect. In short, it runs like this: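 Viability of compound-treated p53RE-bla HCT-116 cells is taken from ATP-dependent luciferase luminescence. Treatment lasts 16 h at 37 C after a 5 h settling period; detection follows 30 min at room temperature.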
Assay [19] concerns the target Nuclear receptor subfamily 1 group I member 2 (Rattus norvegicus) (UniProt Q9R1A7). In words: qHTS assay for small molecule activators of the rat pregnane X receptor (rPXR) signaling pathway (AID 651751; call rule not given here; further: 0% is about no effect). The following applies: rPXR reporter cells, luciferase (One-Glo), 24 h.
A short description of assay [20]: qHTS assay for small molecule activators of the human pregnane X receptor (PXR) signaling pathway (AID 720659; call rule not given here; further: 0% is about no effect).

SMILES strings stand for the structures. Results filed as inconclusive are left out. Active and inactive are the calls of the source. Unless noted, the call rests on the fitted dose curve; in most records, active means well fitted curve in the direction sought with a large enough effect; inconclusive means small, poorly fitted or top-dose-only effect, or another doubt; inactive means no such curve, though single readings can be large; an effect the other way counts as inactive or inconclusive.

Peroxisome proliferator-activated receptor gamma (Homo sapiens), sequence (P37231 whole entry, looked up): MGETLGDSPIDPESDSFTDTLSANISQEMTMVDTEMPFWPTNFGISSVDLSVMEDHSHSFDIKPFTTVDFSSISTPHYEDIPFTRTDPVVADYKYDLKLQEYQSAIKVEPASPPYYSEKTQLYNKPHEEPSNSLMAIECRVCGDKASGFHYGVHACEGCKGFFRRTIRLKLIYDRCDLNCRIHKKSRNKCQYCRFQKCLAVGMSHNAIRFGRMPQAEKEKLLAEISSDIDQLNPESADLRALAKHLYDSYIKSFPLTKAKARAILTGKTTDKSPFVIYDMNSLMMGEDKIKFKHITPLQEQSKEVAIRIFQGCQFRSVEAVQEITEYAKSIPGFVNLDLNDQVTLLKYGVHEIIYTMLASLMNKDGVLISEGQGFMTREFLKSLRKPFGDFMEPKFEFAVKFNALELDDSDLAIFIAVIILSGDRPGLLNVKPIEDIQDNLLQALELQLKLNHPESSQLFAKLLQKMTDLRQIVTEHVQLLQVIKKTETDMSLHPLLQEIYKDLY
Nuclear receptor subfamily 1 group I member 2 (Rattus norvegicus), sequence (Q9R1A7 whole entry, looked up): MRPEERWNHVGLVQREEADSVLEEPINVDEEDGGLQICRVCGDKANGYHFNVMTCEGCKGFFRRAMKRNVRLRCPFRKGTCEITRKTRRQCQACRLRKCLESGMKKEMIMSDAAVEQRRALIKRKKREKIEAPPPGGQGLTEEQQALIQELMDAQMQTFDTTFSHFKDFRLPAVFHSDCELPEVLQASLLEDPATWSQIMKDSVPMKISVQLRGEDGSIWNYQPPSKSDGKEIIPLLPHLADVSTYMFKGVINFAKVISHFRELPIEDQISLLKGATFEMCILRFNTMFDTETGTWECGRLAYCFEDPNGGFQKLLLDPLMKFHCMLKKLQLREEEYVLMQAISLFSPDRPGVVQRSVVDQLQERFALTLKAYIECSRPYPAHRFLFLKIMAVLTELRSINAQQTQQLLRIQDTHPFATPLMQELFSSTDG
Estrogen receptor (Homo sapiens), sequence (P03372 whole entry, looked up): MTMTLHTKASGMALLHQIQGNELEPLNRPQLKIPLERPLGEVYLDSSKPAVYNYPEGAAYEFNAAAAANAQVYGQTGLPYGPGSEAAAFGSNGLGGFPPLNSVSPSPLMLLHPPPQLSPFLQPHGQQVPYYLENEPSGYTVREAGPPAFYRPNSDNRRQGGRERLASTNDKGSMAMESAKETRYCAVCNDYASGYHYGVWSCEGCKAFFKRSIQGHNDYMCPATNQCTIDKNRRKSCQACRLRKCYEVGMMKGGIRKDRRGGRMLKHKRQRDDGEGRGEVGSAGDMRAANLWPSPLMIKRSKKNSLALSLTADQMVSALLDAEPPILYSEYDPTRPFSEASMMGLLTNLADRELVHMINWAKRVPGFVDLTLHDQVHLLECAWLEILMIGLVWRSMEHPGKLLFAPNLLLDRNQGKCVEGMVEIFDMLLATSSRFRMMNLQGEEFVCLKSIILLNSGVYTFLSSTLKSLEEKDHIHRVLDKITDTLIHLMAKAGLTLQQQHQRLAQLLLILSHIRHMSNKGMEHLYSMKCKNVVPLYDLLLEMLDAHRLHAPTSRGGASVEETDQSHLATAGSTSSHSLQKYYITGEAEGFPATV

`CCC(C)(C)C1CCC(O)CC1` (configuration not stated): the Potency entry in assay [1], in assay [3], in assay [5], in assay [7], in assay [8] and in assay [15] was “inactive” in each case. In addition, in [18], the Potency entry is “inactive”. Moreover, the max response in assay [2] was -12.1%; in assay [6] it was -12.5%; in assay [9], 9.01%; in assay [10], -29.4% (inactive); in [14] it was -0.406% (inactive); in assay [16], -8.65% (inactive). The max response in assay [17] was -3.71% (inactive); in assay [19] it was -1.01% (inactive). The result in [4] and in assay [20] was inactive. Further, the activity change % (negative = inhibition) in assay [11] is -5.82% (inactive). For the same compound, the activation was 1.97% (inactive) in assay [12] and -0.126% (inactive) in [13].
For `O=S(=O)(O)c1ccc(N=Nc2cc(S(=O)(=O)O)c3ccccc3c2O)c2ccccc12`, the max response was 26.6% in assay [2]; -24.8% in assay [6]; 4.4% in assay [9]; 4.36% (inactive) in assay [10]; -9.4% (inactive) in assay [14]; -7.09% (inactive) in assay [19]. The Potency entry in [3], in [5], in assay [7] and in [15] was “inactive” in each case. Also, the result in assay [4] and in assay [20] was inactive. Also, the activation in [12] is 2.63% (inactive); in assay [13], 3.98% (inactive). Also, the Potency was 44.7 µM (active) in [17] and 39.8 µM (active) in assay [18].
For `BrC1CCC(Br)C(Br)CCC(Br)C(Br)CCC1Br` (configuration not stated), the max response was 11.4% in [2]; 0.976% in assay [6]; -2.96% in [9]; 0.219% (inactive) in assay [16]; -7.59% (inactive) in [17]; 0.315% (inactive) in [19]. The Potency result in assay [3], in assay [5], in assay [7], in [8], in assay [15] and in assay [18] was “inactive” throughout. In addition, the compound was classed as inactive in [4] and in [20]. In assay [11], the activity change % (negative = inhibition) is 9.02% (inactive). In addition, the activation was -4.94% (inactive) in assay [12] and 1.8% (inactive) in assay [13].
As to `C[Si](C)(Cl)[Si](C)(C)Cl`, the max response is -22.7% in [2]; -0.475% in assay [6]; -27.8% in assay [9]; 1.76% (inactive) in assay [14]; -9.32% (inactive) in assay [16]; -5.72% (inactive) in [17]. Also, in assay [19], the max response is -0.179% (inactive). The Potency result in [3], in [5], in [7], in assay [8], in assay [15] and in assay [18] was “inactive” each time. Moreover, the compound was classed as inactive in [4] and in assay [20]. For the same compound, in [11], the activity change % (negative = inhibition) is 6.15% (inactive). Also, the activation is -0.0629% (inactive) in assay [12] and -0.723% (inactive) in [13].
For `O=C(O)C1(C(=O)Nc2ccc(Cl)cc2Cl)CC1`, the Potency result in [5], in assay [8] and in assay [18] was “inactive” throughout. Also, the max response in [9] was 8.82%; in [14], 0.116% (inactive); in [16] it was -1.63% (inactive); in assay [17], -9.45% (inactive). Also, the result in assay [20] was inactive.
Take `CCN(Cc1cccc(S(=O)(=O)O)c1)c1ccc(C(=C2C=CC(=[N+](CC)Cc3cccc(S(=O)(=O)[O-])c3)C=C2)c2ccccc2)cc1`: the Potency result in assay [1], in [8] and in assay [18] was “inactive” each time. Also, the max response in assay [9] is 16.5%; in assay [10], 8.46% (inactive); in [14], -3.93% (inactive); in assay [16] it was -9.88% (inactive); in [17], -13.6% (inactive); in assay [19], -0.0295% (inactive). In assay [11], the activity change % (negative = inhibition) was -4.54% (inactive). For the same compound, the activation was -2.82% (inactive) in assay [12] and -1.94% (inactive) in assay [13]. In assay [20], the compound was classed as inactive.
